AmpC inh no detg = blocks E. coli AmpC beta-lactamase in detergent-free assay; 330,000 tested, 0.52% active; AmpC nitrocefin hydrolysis, absorbance 480 nm, 0.0001% Triton; Potency, µM (titrated, usually from 57.1 µM), inactives show top-dose activity change, negative = inhibition, most hits filed as inhibitors; P00811;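 also: potency is read from the fitted curve at half-maximal effect; plate controls were no compound for no effect and no enzyme for full effect; nearly all actives have a fitted effect of over 20% in size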
Target sequence (P00811 whole entry, looked up): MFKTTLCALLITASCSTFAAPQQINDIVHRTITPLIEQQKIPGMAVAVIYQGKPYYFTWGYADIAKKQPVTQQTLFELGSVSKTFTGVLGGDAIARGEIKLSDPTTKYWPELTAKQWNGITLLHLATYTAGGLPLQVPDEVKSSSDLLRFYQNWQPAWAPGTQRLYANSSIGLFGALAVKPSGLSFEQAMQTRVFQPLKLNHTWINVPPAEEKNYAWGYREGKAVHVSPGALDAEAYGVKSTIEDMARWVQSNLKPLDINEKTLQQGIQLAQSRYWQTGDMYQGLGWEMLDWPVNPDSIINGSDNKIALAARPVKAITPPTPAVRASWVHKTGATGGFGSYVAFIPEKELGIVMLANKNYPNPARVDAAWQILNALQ
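20 mM phosphate pH 7.0 + 0.01% (detergent screen) or 0.0001% Triton X-100; 5.3 nM AmpC reagent; cpd preinc 15 min RT; nitrocefin (800 uM stock) to start; A480 q20 s × 4 min; Activity was normalised to no-enzyme and no-compound control wells.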
Cycloheximide cs = counter-screen for Shiga toxin inhibitors: cycloheximide protein synthesis inhibition; cell reporter, cycloheximide protein synthesis inhibition counterscreen; max response, %; 300,000 tested, 12% active; in the data active = max response mostly above about 13%, no sharp cut-off; inactive = mostly below about 14%; also: read at 38.3 µM for the half of the compounds with a filed dose; 0% is about no effect
NS1 function inh = influenza NS1 inhibition; Potency, µM (top dose mostly 46.1 µM), for the others: at the highest dose activity, positive = more growth; 270,000 tested, 0.4% active; calls by dose curve; also: potency is read from the fitted curve at half-maximal effect; actives are rising curves; nearly all actives have a fitted effect of over 50% in size
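S. cerevisiae expressing influenza A NS1, grown in glucose, washed, then diluted 1:100 into pH 6.0 -URA galactose medium with 23 nl compound. Growth recovery read as OD600; NS1-free strain serves as control.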
Shiga toxin inh = Shiga toxin inhibition; Vero cells, Shiga toxin protein synthesis inhibition reporter; inhibition, % at 38.7 µM; 290,000 tested, 9.2% active; in the data active = inhibition mostly above about 28%, no sharp cut-off; inactive = mostly below about 43%; also: 0% is about no effect
AmpC detergent = inhibitors of E. coli AmpC beta-lactamase with detergent; P00811; AmpC hydrolysis of nitrocefin, absorbance 480 nm, 0.01% Triton; Potency, µM (series often up to 114 µM), without a hit: at the top dose activity change, negative = inhibition, usual class: inhibitors; 370,000 tested, 0.041% active; AID 485294;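 also: potency is read from the fitted curve at half-maximal effect; 0% = no-compound wells and -100% = no-enzyme wells; nearly all actives have a fitted effect of over 25% in size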
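20 mM phosphate pH 7.0 + 0.01% (detergent screen) or 0.0001% Triton X-100; 5.3 nM AmpC reagent; cpd preinc 15 min RT; nitrocefin (800 uM stock) to start; A480 q20 s × 4 min; Activity was normalised to no-enzyme and no-compound control wells.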
Active calls of the source: *. The sample as a whole holds a higher share of hits than the screen did. Unless noted, calls follow the shape of the dose curve; as a rule, active = well fitted curve in the direction sought with a large enough effect; inconclusive = small, poorly fitted or top-dose-only effect, or another doubt; inactive = no such curve, though single readings can be large; an effect the other way counts as inactive or inconclusive.

`O=C(O)c1cc(F)c(S(=O)(=O)N2CCN(S(=O)(=O)c3ccc4c(c3)OCCO4)CC2)cc1F` gave Cycloheximide cs 4 and Shiga toxin inh -5.
Cc1ccccc1N1C(=O)NC(=O)/C(=C\c2cnn(-c3ccccc3)c2)C1=O was read as AmpC inh no detg -17%, Cycloheximide cs 24*, NS1 function inh 28%, Shiga toxin inh 56* and AmpC detergent inconclusive.
Screening c1ccc(C(c2nnnn2Cc2ccco2)N2CCN(C3CCCC3)CC2)cc1 (stereo not drawn) returned AmpC inh no detg -25%, Cycloheximide cs 8, NS1 function inh 1%, Shiga toxin inh 36 and AmpC detergent -7%.
CCOc1ccc(CCNC(=O)COn2nnc3ccc(S(=O)(=O)N4CCOCC4)cc32)cc1OCC was read as AmpC inh no detg 78% and AmpC detergent inconclusive.
For Cc1ccc(NC(=S)NCc2ccc3c(c2)OCO3)c(C)c1 the results were AmpC inh no detg -17%, Cycloheximide cs 9, NS1 function inh -24%, Shiga toxin inh 9 and AmpC detergent 1%.
`COc1ccc2nc(SCC(=O)NC3CCCCC3)[nH]c2c1` gave AmpC inh no detg -19%, Cycloheximide cs -1, NS1 function inh -8%, Shiga toxin inh 48 and AmpC detergent -17%.
Screening CC(C)CC(=O)Nc1ccc(Nc2ccccc2)cc1 returned AmpC inh no detg 2%, Cycloheximide cs 31, NS1 function inh 1%, Shiga toxin inh 36* and AmpC detergent -11%.
CN(C)N=Nc1ccc(-c2cn(Cc3ccccc3)cn2)cc1 was read as AmpC inh no detg -4%, Cycloheximide cs 47*, NS1 function inh -1%, Shiga toxin inh 41* and AmpC detergent -16%.
Screening COc1cc(/C=N/N(C)c2ccccc2)ccc1O returned AmpC inh no detg -15%, Cycloheximide cs 31*, NS1 function inh -16%, Shiga toxin inh 88* and AmpC detergent 3%.
O=C(Nc1ccc(N2CCOCC2)cc1)c1ccc([N+](=O)[O-])cc1 was read as AmpC inh no detg -4%, Cycloheximide cs 28*, Shiga toxin inh 85* and AmpC detergent 1%.
Screening Cn1cc(Cl)cc(C(=O)Nc2ccccc2)c1=O returned AmpC inh no detg -14%, Cycloheximide cs 34*, NS1 function inh 4%, Shiga toxin inh 59* and AmpC detergent 0%.
c1ccc(Nc2nc(NCc3ccco3)c3ccccc3n2)cc1 was read as AmpC inh no detg -41%, Cycloheximide cs 16*, NS1 function inh -65%, Shiga toxin inh 33* and AmpC detergent -1%.
COc1ccc(CCN(C)C(=O)CCc2nnc(-c3ccccc3)o2)cc1OC was read as AmpC inh no detg 17%, Cycloheximide cs 59*, NS1 function inh -3%, Shiga toxin inh 65* and AmpC detergent -1%.
Screening COc1cccc(N2CCN(C(=O)C3CCN(S(=O)(=O)c4c(C)noc4/C=C/c4ccccc4F)CC3)CC2)c1 returned AmpC detergent -3%.
For CCCCN1CC(=O)N2[C@H](c3ccc(Cl)cc3)[C@@H]3C(=O)N(CC)C(=O)[C@@H]3[C@]2(Cc2ccccc2)C1=O the results were AmpC inh no detg 30%, Cycloheximide cs -1, NS1 function inh -4%, Shiga toxin inh -6 and AmpC detergent -15%.
`CCCc1ccc(-c2cc(C(=O)NCCc3ccc(S(N)(=O)=O)cc3)c3ccccc3n2)cc1` gave AmpC inh no detg -36%, Cycloheximide cs 54*, NS1 function inh -3%, Shiga toxin inh 95* and AmpC detergent -12%.
Oc1c(CN2CCN(c3ccccn3)CC2)cc(Cl)c2cccnc12 was read as AmpC inh no detg 32%, Cycloheximide cs 14*, NS1 function inh -30%, Shiga toxin inh 7 and AmpC detergent -10%.
For O=C(Nc1ccncc1)c1ccc2ncsc2c1 the results were AmpC inh no detg -20% and AmpC detergent inconclusive.
O=C(NCc1ccccc1)c1ccc2nc(CCc3ccccc3)oc2c1 was read as AmpC detergent -3%.
For Nc1cc(=O)[nH]c(SCc2csc(-c3ccccc3)n2)n1 the results were AmpC inh no detg -23%, Cycloheximide cs 8, NS1 function inh 12%, Shiga toxin inh 42 and AmpC detergent -7%.
`O=C(NCc1ccccc1)C1=C[C@@H](c2ccccc2)C[C@@H](OCc2ccc(CO)cc2)O1` gave AmpC inh no detg -33%, Cycloheximide cs 2, NS1 function inh -2%, Shiga toxin inh 22 and AmpC detergent 1%.
